# The supplement of paper PMC12350171
# Counter-ions that a name gives are not always drawn. A number with no mark means an inactive call.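 The calls were made as follows: active = AUC significantly below DMSO controls by Student t-fit with adjusted P under 0.01; inactive = not significantly reduced.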
# Tested on: Haemophilus parainfluenzae
# Assay: growth AUC normalised to DMSO control (fraction of control); higher = less growth inhibition, active = hit call of the paper
# Settings: 20 µM
# Summary of the method: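 Three biological replicates were carried out, with OD578 read hourly for 24 h. Before inoculation at a starting OD578 of 0.01, pathogens were passaged anaerobically twice; plates were pre-reduced mGAM containing 20 μM compound and 1% DMSO, sealed with breathable membranes, and the Haemophilus parainfluenzae medium carried added hemin and NAD. Area under each growth curve was calculated by the trapezoidal rule up to the exponential-to-stationary transition and normalised to DMSO controls on the same plate.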
row,SMILES,growth AUC normalised to DMSO control
1,"CC(C)(S)C(N)C(=O)O (racemic) [D,L-Penicillamine]",0.981
2,CCOC(=O)c1ccc(OC(=O)CCCCCNC(=N)N)cc1 [Gabexate mesilate],0.919
3,COc1ccc(C(=O)NCc2ccc(OCCN(C)C)cc2)cc1OC [Itopride],0.993
4,OC(CCN1CCCCC1)(c1ccccc1)C1CC2C=CC1C2 (centres undefined) [Biperiden hydrochloride],0.95
5,COc1ccc(Cl)cc1C(=O)NCCc1ccc(S(=O)(=O)NC(=O)NC2CCCCC2)cc1 [Glibenclamide],0.952
6,COc1ccc(OC)c(C(O)CNC(=O)CN)c1 (centres undefined) [Midodrine hydrochloride],1.02
7,COCCCC/C(=N\OCCN)c1ccc(C(F)(F)F)cc1 [Fluvoxamine maleate],0.981
8,CC[C@H](C)C(=O)O[C@H]1C[C@H](O)C=C2C=C[C@H](C)[C@H](CC[C@@H](O)C[C@@H](O)CC(=O)O)[C@H]21 [Pravastatin],1.09
9,CCOC(=O)C1=C(C)NC(C)=C(C(=O)OCC)C1c1ccccc1/C=C/C(=O)OC(C)(C)C [Lacidipine],1.01
10,CCC(NC(C)C)C(O)c1ccc(O)c(O)c1 (centres undefined) [Isoetharine mesylate salt],1.01
11,CCOC(=O)[C@@](C)(N)Cc1ccc(O)c(O)c1 [Methyldopate hydrochloride],0.995
12,NCCCC[C@H](N[C@@H](CCc1ccccc1)C(=O)O)C(=O)N1CCC[C@H]1C(=O)O [Lisinopril],0.992
13,COc1cc2nc(N(C)CCCNC(=O)C3CCCO3)nc(N)c2cc1OC (centres undefined) [Alfuzosin hydrochloride],1.03
14,CN1CCC(=C2c3ccccc3Sc3ccccc32)CC1 [Pimethixene maleate],0.908
15,O=C(O)CNC(=O)C(CS)Cc1ccccc1 (centres undefined) [Thiorphan],0.891
16,CN(C)C/C=C(/c1ccc(Br)cc1)c1cccnc1 [Zimelidine dihydrochloride monohydrate],0.972
17,Cn1c(=O)c2c(ncn2CC(=O)O)n(C)c1=O [Acefylline],0.969
18,COC(=O)Nc1nc2cc(C(=O)c3ccccc3)ccc2[nH]1 [Mebendazole],0.983
19,COc1cccc2c1C(=O)c1c(O)c3c(c(O)c1C2=O)C[C@@](O)(C(=O)CO)C[C@@H]3O[C@H]1C[C@H](N)[C@H](O)[C@H](C)O1 [Doxorubicin hydrochloride],0.979
20,COc1ccc(C(=O)c2ccccc2)c(O)c1 [Oxybenzone],1.06

row,SMILES,growth AUC normalised to DMSO control
1,CCN(CC)CCNC(=O)COc1ccc(OC)cc1 [Mefexamide hydrochloride],0.985
2,CNCCCC1c2ccccc2C=Cc2ccccc21 [Protriptyline hydrochloride],0.977
3,Cc1ncc(CO)c(CO)c1O [Pyridoxine hydrochloride],0.958
4,CCC[C@H](N[C@@H](C)C(=O)N1[C@H](C(=O)O)C[C@@H]2CCCC[C@@H]21)C(=O)OCC [Perindopril],1.01
5,Cn1ccnc1S [Methimazole],1.02
6,CN[C@@H]1[C@H](O[C@H]2[C@H](O[C@H]3[C@H](O)[C@@H](O)[C@H](NC(=N)N)[C@@H](O)[C@@H]3NC(=N)N)O[C@@H](C)[C@]2(O)CO)O[C@@H](CO)[C@H](O)[C@H]1O [Dihydrostreptomycin sulfate],0.0409 (active)
7,CCCCCN(C)CCC(O)(P(=O)(O)O)P(=O)(O)O [Ibandronate sodium],0.995
8,CC(C)N1CCN(c2ccc(OCC3COC(Cn4cncn4)(c4ccc(Cl)cc4Cl)O3)cc2)CC1 (centres undefined) [Terconazole],1.03
9,NCc1ccc(S(N)(=O)=O)cc1 [Mafenide hydrochloride],1
10,CC(C)NC[C@H](O)COc1cccc2ccccc12 [(S)-(-)-Propranolol hydrochloride],1.03
11,N=C(N)NCCN1CCCCCCC1 [Guanethidine sulfate],1.03
12,O=c1[nH]c(=O)n([C@H]2C[C@H](O)[C@@H](CO)O2)cc1C(F)(F)F [Trifluridine],1.08
13,CC(=O)N(O)CCCCCNC(=O)CCC(=O)N(O)CCCCCNC(=O)CCC(=O)N(O)CCCCCN [Deferoxamine mesylate],1.07
14,Cc1ccc(-c2ncc(Cl)cc2-c2ccc(S(C)(=O)=O)cc2)cn1 [Etoricoxib],1
15,COc1ccccc1OCC(O)CN1CCN(CC(=O)Nc2c(C)cccc2C)CC1 (centres undefined) [Ranolazine],1.03
16,CCC(C)(CN(C)C)OC(=O)c1ccccc1 (centres undefined) [Amyleine hydrochloride],1.01
17,C[C@H]1[C@H](NC(=O)/C(=N\OC(C)(C)C(=O)O)c2csc(N)n2)C(=O)N1S(=O)(=O)O [Aztreonam],0.0582 (active)
18,O=C(NCCN1CCOCC1)c1ccc(Cl)cc1 [Moclobemide],0.971
19,NC1CCN(c2nc3c(cc2F)c(=O)c(C(=O)O)cn3-c2ccc(F)cc2F)C1 (centres undefined) [Tosufloxacin hydrochloride],0.0424 (active)
